Source: PubChem BioAssay (Tox21)
A number with no mark means an inactive call. Results filed as inconclusive are left out. A call without a number means that no potency is given here. Calls of active or inactive are those of the source. Unless noted, the call rests on the fitted dose curve; in most records, active means well fitted curve in the direction sought with a large enough effect in the repeat runs; inconclusive means weak or mixed curves; inactive means no such curve, though single readings can be large; an effect the other way counts as inactive or inconclusive.

What was measured:
[1] = qHTS assay to identify small molecule antagonists of the androgen receptor (AR) signaling pathway using the MDA cell line in the presence of 0.5 nM R1881 - cell viability counter screen (AID 1259242); further: nearly all actives have a fitted effect of over 45% in size
Summary of the method: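 Human breast carcinoma MDA-kb2 cells, cultured without CO2, receive compounds alongside 0.5 nM (final) R1881 agonist. After 16 hr at 37C, viability is taken as live-cell protease signal.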

[2] = molecular target: Estrogen receptor (Homo sapiens) (UniProt P03372); test: qHTS assay to identify small molecule antagonists of the estrogen receptor alpha (ER-alpha) signaling pathway using the BG1 cell line in the presence of 0.1 nM 17-beta-estradiol (AID 1259244); further: nearly all actives have a fitted effect of over 50% in size; further: potency means the concentration at half of the fitted maximal effect
Chain of Estrogen receptor (Homo sapiens) (P03372 whole entry, looked up): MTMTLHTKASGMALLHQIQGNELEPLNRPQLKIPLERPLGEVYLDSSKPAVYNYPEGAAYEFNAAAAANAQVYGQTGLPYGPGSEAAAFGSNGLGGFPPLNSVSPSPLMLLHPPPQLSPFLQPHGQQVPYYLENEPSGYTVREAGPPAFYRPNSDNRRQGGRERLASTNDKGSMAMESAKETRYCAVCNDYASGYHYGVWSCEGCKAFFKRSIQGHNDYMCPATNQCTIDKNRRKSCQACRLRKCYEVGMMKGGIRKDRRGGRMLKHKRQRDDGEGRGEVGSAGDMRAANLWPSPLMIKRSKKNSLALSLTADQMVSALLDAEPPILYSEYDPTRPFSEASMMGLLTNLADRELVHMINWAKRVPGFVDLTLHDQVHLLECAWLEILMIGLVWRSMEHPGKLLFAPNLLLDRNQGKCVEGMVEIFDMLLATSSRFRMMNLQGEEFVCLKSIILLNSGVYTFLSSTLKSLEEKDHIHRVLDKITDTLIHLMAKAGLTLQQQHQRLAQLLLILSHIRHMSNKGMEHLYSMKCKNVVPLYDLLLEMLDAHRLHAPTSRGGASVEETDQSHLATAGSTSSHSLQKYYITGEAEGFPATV
Summary of the method: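 Seeding of stripped-serum-adapted VM7Luc4E2 cells, 24 h attachment, compound transfer, then 0.1 nM final 17beta-estradiol; after 22 h incubation, ONE-Glo reagent and luminescence reading.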

[3] = qHTS assay to identify small molecule HDAC inhibitors (AID 1259364);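 further: wild-type HCT-116 cells with endogenous class I/II HDAC activity; top concentration of the series differs between compounds; nearly all actives have a fitted effect of over 45% in size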
Summary of the method: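 After a 2 hr compound incubation (37C, 5% CO2), HCT-116 cells seeded at 1,500/well the day before received HDAC-Glo reagent; signal read as luminescence after 30 min at room temperature.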

[4] = qHTS assay to identify small molecule HDAC inhibitors - cell viability counter screen (AID 1259365); further: series mostly up to about 92 µM; nearly all actives have a fitted effect of over 50% in size
Summary of the method: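 CellTiter-Glo luminescence (30 min, room temperature) reported viability after a 2 h compound exposure at 37 C. Cells: wild-type HCT-116, 1,500 per well, seeded the night before.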

[5] = qHTS assay to identify small molecule agonists of the sonic hedgehog signaling (Shh) pathway - cell viability counter screen (AID 1259366); further: nearly all actives have a fitted effect of over 50% in size; further: potency means the concentration at half of the fitted maximal effect
Summary of the method: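 Cytotoxicity counter screen: CellTiter-Fluor reagent added after 23 h compound exposure, then 1 h at 37C and fluorescence read. Cells were 3T3 Gli1-Luc, seeded 2,000 per well and dosed 4 h post-plating.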

[6] = qHTS assay to identify small molecule antagonists of the sonic hedgehog signaling (Shh) pathway - cell viability counter screen (AID 1259367); further: nearly all actives have a fitted effect of over 55% in size
Summary of the method: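 Viability was read by CellTiter-Fluor fluorescence in the same wells, reagent added 23 hr into compound treatment and incubated 1 hr at 37C. The 3T3 Gli1-Luc reporter cells (2,000/well) received conditioned medium after compound and ran 24 hr.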

[7] = qHTS assay to identify small molecule antagonists of the sonic hedgehog signaling (Shh) pathway (AID 1259369; calls by dose curve; further: nearly all actives have a fitted effect of over 45% in size; further: potency means the concentration at half of the fitted maximal effect)
Summary of the method: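 Gli1 transcriptional reporter (firefly Luc) in NIH/3T3 background, conditioned-medium activated. 24hr exposure, luminescence endpoint.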

[8] = molecular target: Estrogen receptor beta (Homo sapiens) (UniProt Q92731); test: qHTS assay to identify small molecule agonists of the estrogen receptor beta (ER-beta) signaling pathway (AID 1259377; active means well fitted activation curve with a large enough effect in the signal ratio in the repeat runs, not every such curve was filed as active; the % refers to the signal ratio)
Chain of Estrogen receptor beta (Homo sapiens) (Q92731 whole entry, looked up): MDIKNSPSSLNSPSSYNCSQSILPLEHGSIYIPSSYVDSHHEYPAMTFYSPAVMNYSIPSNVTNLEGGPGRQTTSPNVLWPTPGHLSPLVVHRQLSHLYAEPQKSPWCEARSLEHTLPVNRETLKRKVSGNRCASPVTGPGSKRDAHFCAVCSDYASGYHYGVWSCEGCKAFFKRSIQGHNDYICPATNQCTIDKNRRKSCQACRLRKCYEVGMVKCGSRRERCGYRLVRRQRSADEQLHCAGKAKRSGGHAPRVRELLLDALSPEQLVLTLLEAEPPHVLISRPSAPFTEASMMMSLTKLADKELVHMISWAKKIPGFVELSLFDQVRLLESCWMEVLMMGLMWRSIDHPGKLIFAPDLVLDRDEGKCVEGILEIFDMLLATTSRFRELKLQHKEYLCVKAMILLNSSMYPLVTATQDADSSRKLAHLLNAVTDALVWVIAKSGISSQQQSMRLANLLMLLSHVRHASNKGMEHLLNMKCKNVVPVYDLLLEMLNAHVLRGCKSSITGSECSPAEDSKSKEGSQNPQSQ
Summary of the method: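 Ratiometric beta-lactamase FRET read-out came after 2 h substrate loading at room temperature. It followed 16 h compound treatment at 37C of GripTite HEK293T cells carrying a UAS-bla reporter, plated in 2% charcoal-stripped FBS medium.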

[9] = molecular target: Estrogen receptor beta (Homo sapiens) (UniProt Q92731); test: qHTS assay to identify small molecule antagonists of the estrogen receptor beta (ER-beta) signaling pathway (AID 1259378; active means well fitted inhibition curve with a large enough effect in the signal ratio in the repeat runs, not every such curve was filed as active; the % refers to the signal ratio)
Summary of the method: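 Antagonist mode: compounds added to beta-lactamase reporter HEK293T ER-beta-UAS cells stimulated with E2 (1nM final), 16 hr at 37C. LiveBLAzer B/G FRET substrate, 2 hours room temperature, fluorescence read-out.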

[10] = qHTS assay to identify small molecule agonists of the estrogen receptor beta (ER-beta) signaling pathway - cell viability counter screen (AID 1259380); further: nearly all actives have a fitted effect of over 30% in size
Summary of the method: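 In this qHTS counter screen, HEK293T cells carrying an ER-beta/UAS beta-lactamase reporter, grown in 2% charcoal-stripped FBS, received compound for 16 hr; ATP-based CellTiter-Glo luminescence was then read after 30 min at room temperature.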

[11] = qHTS assay to identify small molecule antagonists of the estrogen receptor beta (ER-beta) signaling pathway - cell viability counter screen (AID 1259382);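 further: HEK293T cells carrying ER-beta-UAS-bla reporter stimulated with estradiol; series mostly up to about 92 µM; nearly all actives have a fitted effect of over 55% in size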
Summary of the method: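 HEK293T ER-beta-UAS-bla, 2% charcoal-stripped FBS; compounds + 1nM E2 16 hr 37C; CellTiter-Glo luminescence, 30 min RT.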

[12] = molecular target: Estrogen receptor (Homo sapiens) (UniProt P03372); test: qHTS assay to identify small molecule agonists of the estrogen receptor alpha (ER-alpha) signaling pathway in the presence of an antagonist (AID 1259383; calls by dose curve; further: top concentration of the series differs between compounds; nearly all actives have a fitted effect of over 15% in size)
Summary of the method: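 ER-alpha agonism measured under antagonist challenge: 10.0nM ICI-182,780 (final) plus compound, 15 concentrations, 22hr, VM7Luc4E2 ERE-luciferase cells. Read by luminescence.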

[13] = qHTS assay to identify small molecule agonists or antagonists of the thyroid stimulating hormone receptor (TSHR) signaling pathway - wild type cell line counter screen (AID 1259384; calls by dose curve)
Summary of the method: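 Counter screen in untransfected Hek293: compounds (15-point titration, triplicate) plus phosphodiesterase inhibitor Ro20-1724 added after 18 h plating; 30 min RT. Intracellular cAMP via competitive d2/cryptate immunoassay, 1 h incubation.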

[14] = molecular target: Thyrotropin receptor (Homo sapiens) (UniProt P16473); test: qHTS assay to identify small molecule antagonists of the thyroid stimulating hormone receptor (TSHR) signaling pathway (AID 1259385; calls by dose curve; further: nearly all actives have a fitted effect of over 20% in size)
Chain of Thyrotropin receptor (Homo sapiens) (P16473 whole entry, looked up): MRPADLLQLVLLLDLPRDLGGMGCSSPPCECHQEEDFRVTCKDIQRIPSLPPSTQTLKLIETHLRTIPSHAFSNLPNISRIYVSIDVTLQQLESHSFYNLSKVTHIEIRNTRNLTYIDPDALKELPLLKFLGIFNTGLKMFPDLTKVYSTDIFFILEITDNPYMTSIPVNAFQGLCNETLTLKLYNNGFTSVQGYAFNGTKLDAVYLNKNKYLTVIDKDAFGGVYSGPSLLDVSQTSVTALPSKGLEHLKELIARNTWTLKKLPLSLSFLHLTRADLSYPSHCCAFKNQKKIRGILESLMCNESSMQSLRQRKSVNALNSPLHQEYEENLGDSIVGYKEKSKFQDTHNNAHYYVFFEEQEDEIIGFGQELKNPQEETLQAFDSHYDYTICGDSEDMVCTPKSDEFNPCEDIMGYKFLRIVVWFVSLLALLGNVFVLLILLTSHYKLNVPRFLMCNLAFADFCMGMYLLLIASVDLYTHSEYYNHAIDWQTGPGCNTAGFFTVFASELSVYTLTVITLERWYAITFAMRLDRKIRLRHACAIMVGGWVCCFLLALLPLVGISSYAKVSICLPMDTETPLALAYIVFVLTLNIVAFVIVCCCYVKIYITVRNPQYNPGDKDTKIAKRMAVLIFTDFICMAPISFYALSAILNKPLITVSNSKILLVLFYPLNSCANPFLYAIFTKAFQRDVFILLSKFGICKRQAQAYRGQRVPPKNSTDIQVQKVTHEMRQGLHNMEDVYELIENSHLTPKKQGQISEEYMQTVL
Summary of the method: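 Antagonist mode: compound-treated TSHR-expressing HEK293 cells were stimulated with 1.5 ng/mL TSH (final) in presence of Ro20-1724 for 30 min at RT. HTRF cAMP detection after 1 h; each compound tested at 15 concentrations, triplicate.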

[15] = qHTS assay to identify small molecule agonists of the estrogen receptor alpha (ER-alpha) signaling pathway in the presence of an antagonist - cell viability counter screen (AID 1259386);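 further: series mostly up to about 92 µM; cells exposed to compounds for 22 h at 37 °C before the viability read; nearly all actives have a fitted effect of over 30% in size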
Summary of the method: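 Steps: 5-day stripped-FBS culture; seed and incubate 24hr; add ICI-182,780 (10.0nM final); pin 15-point compound titration; incubate 22hr at 37C; add CellTiter-Fluor at 21hr; read fluorescence.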

[16] = qHTS assay to identify small molecule agonists of the sonic hedgehog signaling (Shh) pathway (AID 1259368; calls by dose curve;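 further: NIH/3T3-derived 3T3Gli1-Luc cells carrying a stable Gli1-driven firefly luciferase reporter; series mostly up to about 92 µM; nearly all actives have a fitted effect of over 15% in size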)
Summary of the method: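 Stable NIH/3T3 Gli1-Luc reporter clone; 24 hr cpd exposure after a 4 hr settling period; luminescence endpoint.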

[17] = qHTS assay to identify small molecule agonists of the androgen receptor (AR) signaling pathway in the presence of an antagonist - cell viability counter screen (AID 1259379);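 further: MDA-kb2 human breast cancer cells carrying an MMTV luciferase reporter; series mostly up to about 92 µM; nearly all actives have a fitted effect of over 25% in size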
Summary of the method: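 Counter screen for cell viability run in parallel with the AR agonist-mode luciferase assay. MDA-kb2 cells were co-treated with nilutamide (3.0uM final) and compounds, then incubated 16 hr at 37C, and CellTiter-Fluor fluorescence was measured.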

[18] = molecular target: Androgen receptor (Homo sapiens) (UniProt P10275); test: qHTS assay to identify small molecule agonists of the androgen receptor (AR) signaling pathway in the presence of an antagonist (AID 1259381; calls by dose curve; further: nearly all actives have a fitted effect of over 15% in size)
Chain of Androgen receptor (Homo sapiens) (P10275 whole entry, looked up): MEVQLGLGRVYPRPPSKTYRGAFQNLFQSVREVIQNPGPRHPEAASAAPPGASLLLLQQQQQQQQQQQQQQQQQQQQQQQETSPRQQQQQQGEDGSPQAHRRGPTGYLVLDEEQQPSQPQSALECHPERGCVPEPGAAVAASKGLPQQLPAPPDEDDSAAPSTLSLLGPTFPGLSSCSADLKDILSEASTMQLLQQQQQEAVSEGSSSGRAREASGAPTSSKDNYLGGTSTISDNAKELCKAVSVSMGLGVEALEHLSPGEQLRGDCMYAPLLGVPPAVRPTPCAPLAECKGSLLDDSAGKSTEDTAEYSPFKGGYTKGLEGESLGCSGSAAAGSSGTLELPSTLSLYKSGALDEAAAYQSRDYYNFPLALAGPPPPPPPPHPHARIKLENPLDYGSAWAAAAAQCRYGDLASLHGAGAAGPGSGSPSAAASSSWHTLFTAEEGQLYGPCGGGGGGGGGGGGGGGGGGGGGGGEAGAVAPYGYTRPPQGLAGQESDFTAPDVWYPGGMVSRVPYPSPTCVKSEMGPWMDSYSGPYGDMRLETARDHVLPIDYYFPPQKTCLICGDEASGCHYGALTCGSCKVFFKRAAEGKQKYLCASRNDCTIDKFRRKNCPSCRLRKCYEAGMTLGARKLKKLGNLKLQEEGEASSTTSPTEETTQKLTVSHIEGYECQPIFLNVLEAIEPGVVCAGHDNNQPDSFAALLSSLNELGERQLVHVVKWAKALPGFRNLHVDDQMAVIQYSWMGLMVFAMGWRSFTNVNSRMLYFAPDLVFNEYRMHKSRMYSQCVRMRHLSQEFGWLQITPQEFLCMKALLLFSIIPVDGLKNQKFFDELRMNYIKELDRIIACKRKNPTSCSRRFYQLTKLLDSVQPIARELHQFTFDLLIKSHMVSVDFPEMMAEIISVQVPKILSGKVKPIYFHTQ
Summary of the method: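 AR antagonist background: nilutamide 3.0uM final. Cell line: MDA-kb2, MMTV-driven luciferase, responsive to both AR and GR. Exposure 16hr, 37C, no CO2; ONE-Glo luminescence.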

Compound | Potency [1] | Potency [2] | Potency [3] | Potency [4] | Potency [5] | Potency [6] | Potency [7] | Potency [8] | Potency [9] | Potency [10] | Potency [11] | Potency [12] | outcome [13] | Potency [14] | Potency [15] | Potency [16] | Potency [17] | outcome [18]
Cc1cc(C(C)(C)C)c(O)c(C)c1Cn1c(=O)n(Cc2c(C)cc(C(C)(C)C)c(O)c2C)c(=O)n(Cc2c(C)cc(C(C)(C)C)c(O)c2C)c1=O | inactive | inactive | inactive | inactive | inactive | inactive | inactive | inactive | inactive | inactive | inactive | inactive | inactive | inactive | inactive | – | – | –
CCCC(=O)OCOC(=O)C1=C(C)NC(C)=C(C(=O)OC)C1c1cccc(Cl)c1Cl (stereo not drawn) | inactive | inactive | – | inactive | inactive | inactive | inactive | – | – | inactive | inactive | inactive | inactive | inactive | inactive | inactive | inactive | inactive
O=[N+]([O-])c1cccc(C(F)(F)F)c1 | inactive | inactive | inactive | inactive | inactive | inactive | – | inactive | inactive | inactive | inactive | – | inactive | inactive | inactive | inactive | inactive | –
CCCCCCCC | inactive | inactive | inactive | inactive | inactive | inactive | inactive | – | – | – | inactive | inactive | inactive | inactive | inactive | inactive | inactive | –
OC1CCCc2ccccc21 (stereo not drawn) | inactive | inactive | inactive | inactive | inactive | inactive | inactive | – | – | – | inactive | inactive | inactive | inactive | inactive | inactive | inactive | –
CCCC1CCC(=O)CC1 | inactive | inactive | inactive | inactive | inactive | inactive | inactive | inactive | inactive | inactive | inactive | inactive | – | – | – | inactive | – | –
S=c1nccc[nH]1 | inactive | inactive | inactive | inactive | inactive | inactive | – | inactive | – | inactive | inactive | inactive | – | – | – | inactive | – | –
C=C(C)c1cccc(C(=C)C)c1 | inactive | inactive | inactive | inactive | inactive | inactive | inactive | inactive | inactive | inactive | inactive | inactive | inactive | inactive | inactive | inactive | – | –
O=C1c2ccccc2C(=O)N1SC1CCCCC1 | inactive | 61.1 µM (active) | inactive | inactive | 30.6 µM (active) | inactive | 15.3 µM (active) | – | inactive | – | – | inactive | inactive | inactive | inactive | inactive | inactive | –
CCCCCCCCCCCC(=O)OCC(C)OC(=O)CCCCC(=O)O (stereo not drawn) | inactive | inactive | – | inactive | inactive | inactive | inactive | inactive | inactive | inactive | inactive | inactive | inactive | inactive | – | inactive | inactive | –
O=C(Oc1ccccc1)Oc1ccccc1 | inactive | inactive | inactive | inactive | inactive | – | – | – | – | inactive | inactive | inactive | inactive | – | inactive | – | inactive | –
OC/C=C/CO | inactive | inactive | inactive | inactive | inactive | inactive | inactive | – | inactive | inactive | inactive | inactive | inactive | inactive | – | – | inactive | –
CCC(COC(=O)CCS)(COC(=O)CCS)COC(=O)CCS | inactive | inactive | inactive | inactive | inactive | inactive | inactive | – | – | – | inactive | inactive | inactive | inactive | inactive | inactive | – | –
C=CC(=O)OCCOC(=O)C=C | inactive | inactive | inactive | inactive | inactive | inactive | inactive | – | – | inactive | inactive | – | inactive | inactive | – | inactive | – | inactive
